A short description of experiment [1]: qHTS for Inhibitors of the Functional Ribonucleoprotein Complex (vRNP) of Lassa (LASV) Arenavirus: LASV Primary Screen - GLuc reporter signal (AID 1347082; calls by dose curve; tested in HEK293 reporter line; further: nearly all actives have a fitted effect of over 60% in size; further: potency means the concentration at half of the fitted maximal effect).
Experiment [2] can be described thus: qHTS for Inhibitors of the Functional Ribonucleoprotein Complex (vRNP) of Lassa (LASV) Arenavirus: Viability assay - alamar blue signal for LASV Primary Screen (AID 1347083; calls by dose curve; tested in HEK293 reporter line; further: nearly all actives have a fitted effect of over 80% in size; further: potency means the concentration at half of the fitted maximal effect).
Experiment [3] in a line: qHTS for Inhibitors of the Functional Ribonucleoprotein Complex (vRNP) of Lymphocytic Choriomeningitis Arenaviruses (LCMV): Viability assay - alamar blue signal for LCMV Primary Screen (AID 1347085; calls by dose curve; tested in HEK293 reporter line; further: nearly all actives have a fitted effect of over 80% in size; further: potency means the concentration at half of the fitted maximal effect).
For experiment [4], the target named is Nucleoprotein (Lymphocytic choriomeningitis virus (strain Armstrong)) (UniProt P09992). In words: qHTS for Inhibitors of the Functional Ribonucleoprotein Complex (vRNP) of Lymphocytic Choriomeningitis Arenaviruses (LCMV): LCMV Primary Screen - GLuc reporter signal (AID 1347086). Further: nearly all actives have a fitted effect of over 70% in size. Further: potency means the concentration at half of the fitted maximal effect.
A short description of experiment [5]: qHTS of pediatric cancer cell lines to identify multiple opportunities for drug repurposing: Primary screen for TC32 cells (AID 1347089; active means well fitted curve in the direction sought with a large enough effect; an effect the other way counts as inactive or inconclusive; further: nearly all actives have a fitted effect of over 60% in size). The method, boiled down: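 A viability screen of TC32 cells was run over 48 h, with primary MIPE doses spanning 0.78 nM–46 µM and NPC doses 0.59 nM–46 µM. ATP luminescence (CellTiter-Glo) served as the read-out.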
Experiment [6] can be described thus: qHTS of pediatric cancer cell lines to identify multiple opportunities for drug repurposing: Primary screen for DAOY cells (AID 1347090; active means well fitted curve in the direction sought with a large enough effect; an effect the other way counts as inactive or inconclusive; further: series mostly up to about 46 µM; nearly all actives have a fitted effect of over 55% in size). In a few lines:
(§1)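 Eight- or eleven-point concentration series, 48 h treatment at 37 degrees C in growth media; readout CellTiter-Glo luminescence. Potency and efficacy were taken from the concentration-response curves.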

Experiment [7] can be described thus: qHTS of pediatric cancer cell lines to identify multiple opportunities for drug repurposing: Primary screen for SJ-GBM2 cells (AID 1347091; active means well fitted curve in the direction sought with a large enough effect; an effect the other way counts as inactive or inconclusive). The method, boiled down:
as §1

The nature of experiment [8]: qHTS of pediatric cancer cell lines to identify multiple opportunities for drug repurposing: Primary screen for A673 cells (AID 1347092; active means well fitted curve in the direction sought with a large enough effect; an effect the other way counts as inactive or inconclusive; further: nearly all actives have a fitted effect of over 45% in size; further: potency means the concentration at half of the fitted maximal effect). The method, boiled down:
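Titration-based qHTS on A673 cells: MIPE compounds spanned 11 points (0.78 nM to 46 µM final), NPC compounds 8 points (0.59 nM to 46 µM final). Viability after 48 h was measured by ATP luminescence.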

Experiment [9] is described as follows: qHTS of pediatric cancer cell lines to identify multiple opportunities for drug repurposing: Primary screen for SK-N-MC cells (AID 1347093; active means well fitted curve in the direction sought with a large enough effect; an effect the other way counts as inactive or inconclusive; further: series mostly up to about 46 µM). In a few lines: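 Metabolically active cells were quantified by ATP-dependent luminescence (CellTiter-Glo, 15 min at room temperature) following 48 h treatment. Cells had been plated at 500-1,000 per well and settled for 5 h beforehand.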

Records with an inconclusive call do not appear. Activity calls are given as the source filed them. Unless noted, the call rests on the fitted dose curve.

Nucleoprotein (Lymphocytic choriomeningitis virus (strain Armstrong)), sequence (P09992 whole entry, looked up): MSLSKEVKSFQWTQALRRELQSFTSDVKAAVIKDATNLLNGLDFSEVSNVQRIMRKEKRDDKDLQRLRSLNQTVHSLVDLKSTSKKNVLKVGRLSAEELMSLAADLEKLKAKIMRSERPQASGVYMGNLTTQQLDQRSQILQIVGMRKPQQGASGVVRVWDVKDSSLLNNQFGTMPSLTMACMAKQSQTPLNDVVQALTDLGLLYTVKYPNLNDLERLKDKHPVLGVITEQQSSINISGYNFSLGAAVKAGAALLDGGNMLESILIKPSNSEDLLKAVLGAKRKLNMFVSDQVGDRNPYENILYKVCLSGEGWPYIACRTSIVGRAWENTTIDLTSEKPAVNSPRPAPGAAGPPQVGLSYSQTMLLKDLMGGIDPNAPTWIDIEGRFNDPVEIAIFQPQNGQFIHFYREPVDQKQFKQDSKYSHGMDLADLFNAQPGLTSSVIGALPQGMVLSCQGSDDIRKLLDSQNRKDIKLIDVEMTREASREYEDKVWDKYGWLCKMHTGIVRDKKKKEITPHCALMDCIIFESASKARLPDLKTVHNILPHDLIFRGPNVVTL

For the molecule `CC(=O)O[C@@H]1CC2C3CCc4cc(OC(=O)c5ccccc5)ccc4C3CCC2(C)[C@H]1OC(C)=O` (some centres not stated), the Potency result in experiment [1], in experiment [2], in experiment [3] and in experiment [4] was “inactive” throughout.
Turning to `Cc1noc(NS(=O)(=O)c2ccc(N)cc2)c1C`, the Potency entry in experiment [1], in [2], in [3] and in experiment [4] was “inactive” in each case.
On to `CCCCCCOc1ccccc1C(N)=O`, for which the Potency entry in [1], in experiment [2], in experiment [3] and in [4] was “inactive” each time.
`Cn1c([N+](=O)[O-])cnc1COC(N)=O`: the Potency result in experiment [1], in experiment [2], in [3] and in [4] was “inactive” throughout.
In the case of `Cc1cccn2c(=O)c(-c3nnn[nH]3)cnc12`, the Potency entry in experiment [1], in experiment [2], in [3] and in experiment [4] was “inactive” each time.
As to `C[N+](C)(CCOc1ccccc1)Cc1cccs1`, the Potency result in [1], in [2], in experiment [3] and in experiment [4] was “inactive” each time.
Take `C[N+](C)(C)CCOC(N)=O`: the Potency result in experiment [1], in experiment [2], in [3] and in experiment [4] was “inactive” throughout.
As to `Nc1ncnc2nc[nH]c12`, the Potency entry in experiment [1], in experiment [2], in [3] and in experiment [4] was “inactive” each time.
Take `Nc1c(I)cc(I)c(C(=O)N(CCC(=O)O)c2ccccc2)c1I`: the Potency entry in experiment [1], in [2], in [3] and in [4] was “inactive” each time.
For the molecule `NC(=O)NS(=O)(=O)c1ccc(N)cc1`, the Potency entry in experiment [1], in [2], in [3] and in experiment [4] was “inactive” in each case.
In the case of `O=C(O)c1ccccc1OP(=O)(O)O`, the Potency result in [1], in experiment [2], in [3] and in experiment [4] was “inactive” each time.
Turning to `CCCCCCCC/C=C/C(=O)O`, the Potency entry in [1], in experiment [2], in experiment [3] and in experiment [4] was “inactive” throughout.
For `Cc1c(F)c(N2CCNC(C)C2)cc2c1c(=O)c(C(=O)O)cn2C1CC1` (configuration not stated), the Potency entry in experiment [1], in experiment [2], in experiment [3] and in experiment [4] was “inactive” in each case.
Regarding `CNCCCC12CCC(c3ccccc31)c1ccccc12`, the Potency entry in experiment [1], in experiment [2], in experiment [3] and in [4] was “inactive” in each case.
Regarding `CO[C@@]1(NC(=O)CSCC#N)C(=O)N2C(C(=O)O)=C(CSc3nnnn3C)CS[C@@H]21`, the Potency result in experiment [1], in [2], in experiment [3] and in [4] was “inactive” in each case.
As to `CCCOc1ccc2c(c1)CC[C@@H]1[C@@H]2CC[C@]2(C)C(OC)CC[C@@H]12` (some centres not stated), the Potency result in experiment [1], in [2], in experiment [3] and in [4] was “inactive” throughout.
On to `C#CCC(Cc1cnc2nc(N)nc(N)c2n1)c1ccc(C(=O)N[C@@H](CCC(=O)O)C(=O)O)cc1` (some centres not stated), for which the Potency was 544 nM (active) in experiment [1], 273 nM (active) in [2], 217 nM (active) in experiment [3] and 306 nM (active) in experiment [4].
For the molecule `CC(C)(C)NCC(O)COc1ccccc1OCC1CCCO1` (configuration not stated), the Potency entry in experiment [1], in experiment [2], in experiment [3] and in [4] was “inactive” each time.
In the case of `NS(=O)(=O)c1cc(-c2nn[nH]n2)c(NCc2cccs2)cc1Cl`, the Potency entry in experiment [1], in experiment [2], in experiment [3] and in experiment [4] was “inactive” throughout.
Regarding `CC(C)Cn1cnc2c(N)nc3ccccc3c21`, the Potency result in experiment [1], in experiment [2], in experiment [3] and in [4] was “inactive” in each case.
On to `C[C@H](NC(CCc1ccccc1)C(=O)O)C(=O)N1CCC[C@H]1C(=O)O` (some centres not stated), for which the Potency result in experiment [1], in [2], in experiment [3] and in experiment [4] was “inactive” throughout.
Take `C[C@@H]1CN(c2c(F)c(F)c3c(=O)c(C(=O)O)cn(C4CC4)c3c2F)C[C@H](C)N1`: the Potency result in [1], in experiment [2], in experiment [3] and in experiment [4] was “inactive” throughout.
For `CC(O)CCCCn1c(=O)c2c(ncn2C)n(C)c1=O` (configuration not stated), the Potency result in [1], in [2], in experiment [3] and in [4] was “inactive” throughout.
Take `CCCCCCCC/C=C\CCCCCCCC(=O)NCc1ccc(O)c(OC)c1`: the Potency entry in experiment [1], in experiment [2], in experiment [3] and in experiment [4] was “inactive” each time.
As to `CC(C)CN(C[C@@H](O)[C@H](Cc1ccccc1)NC(=O)O[C@H]1CO[C@H]2OCC[C@H]21)S(=O)(=O)c1ccc(N)cc1`, the Potency entry in experiment [1], in [2], in experiment [3] and in experiment [4] was “inactive” each time.
Turning to `CN1Cc2cc(C(=O)N3CCC(C4CCNCC4)CC3)ccc2NC(CC(=O)O)C1=O` (configuration not stated), the Potency entry in experiment [1], in experiment [2], in experiment [3] and in [4] was “inactive” each time.
As to `O=C(NCCO[N+](=O)[O-])c1cccnc1`, the Potency entry in experiment [1], in experiment [2], in experiment [3] and in experiment [4] was “inactive” in each case.
As to `O=S(=O)(O)c1ccc(O)cc1`, the Potency result in experiment [1], in [2], in [3] and in [4] was “inactive” each time.
For `O=C(O)c1cc(-c2ccccc2)nc2ccccc12`, the Potency entry in experiment [1], in experiment [2], in [3] and in experiment [4] was “inactive” in each case.
With `NS(=O)(=O)c1ccc(NC(=O)CCC(=O)O)cc1`, the Potency result in experiment [1], in [2], in [3] and in [4] was “inactive” throughout.
Turning to `CCOP(=S)(OCC)Oc1ccc2c(C)c(Cl)c(=O)oc2c1`, the Potency entry in experiment [1], in [2], in experiment [3], in experiment [4], in [5] and in experiment [6] was “inactive” each time. For the same molecule, in [7], the Potency result is “inactive”. Also, the Potency in experiment [8] is 1 nM (active).
Take `NS(=O)(=O)c1cc2c(cc1Cl)NC(CC1CCCC1)NS2(=O)=O` (configuration not stated): the Potency entry in experiment [1], in experiment [2], in experiment [3] and in experiment [4] was “inactive” each time.
Take `CCN(CCO)CCn1c(Cc2ccccc2)nc2c1c(=O)n(C)c(=O)n2C`: the Potency result in [1], in [2], in experiment [3], in experiment [4], in experiment [5] and in experiment [6] was “inactive” each time. Also, the Potency result in experiment [7], in experiment [8] and in [9] was “inactive” throughout.
As for `O=C1OC(CCN2CCCCC2)OC1(c1ccccc1)c1ccccc1` (configuration not stated), the Potency result in experiment [1], in [2], in experiment [3], in experiment [4], in experiment [5] and in experiment [7] was “inactive” each time.

Values taken from PubChem BioAssay (NCATS).
